Rows were chosen to be rich in hits. Some 2.2% of all compounds tested hit in one or more screens of this group.
Ba/F3 V617F tox: reduced viability of JAK2V617F-dependent Ba/F3 cells, primary screen, JAK2V617F inhibitor project, cell-based, Ba/F3 EpoR-JAK2V617F, luminescence; inhibition, % at 5.6 µM; hit rate 1.1% among 220,000; ATP luminescence; AID 1446, 2008;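 active = inhibition above the campaign mean plus 3 SD over all tested compounds, cut at about 24% in these data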;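 also: cytokine-independent growth of Ba/F3 cells driven by EpoR plus mutant JAK2; 0% = DMSO-treated cells and 100% = JAK inhibitor I control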
BaF3 tox: parental Ba/F3 cell viability inhibition, counter-screen for JAK2V617F inhibitor project, murine pro-B, CellTiter-Glo luminescence. hit rate 1.1% among 220,000. CellTiter-Glo ATP luminescence. inhibition, % at 5.6 µM;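 active = inhibition above a per-campaign cutoff, the mean inhibition of all tested compounds plus 3 SD, cut at about 27% in these data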;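 also: 0% = DMSO wells and 100% = JAK Inhibitor I control wells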
APP transl inh: inhibitors of APP translation via 5'UTR reporter, primary screen, APP 5'UTR luciferase, SH-SY5Y cells; hit rate 0.82% among 190,000; SH-SY5Y APP 5'UTR-luciferase reporter, luminescence; AID 1285, 2008; inhibition, % at 2 µM;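 active = inhibition above a set limit, derived from the sample mean plus 3 SD, cut at about 45% in these data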
KLF5 inhibitor: KLF5 expression inhibitors, primary screen, DLD-1 cells, luminescence | DLD-1 KLF5 promoter-luciferase reporter | hit rate 0.23% among 290,000 | AID 1700, 2009 | inhibition, % at 5 µM;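 active = inhibition above a per-plate limit of that plate's mean compound inhibition plus 3 SD, cut at about 60% in these data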;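 also: 0% = DMSO wells and 100% = LY294002 at 200 µM; higher means less KLF5 promoter-driven luciferase light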
aSyn UTR inh: MLPCN primary screen, SNCA 5' untranslated region; hit rate 0.82% among 300,000; inhibition, % (tested at 7.5 µM); alpha-synuclein 5'UTR reporter, inhibitor activity; in the data active = inhibition above about 60%;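 also: H4 neuroglioblastoma cells stably carrying SNCA 5'UTR luciferase fusion; 0% = DMSO wells and 100% = positive control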
IEC-6 cytotox: cytotoxicity in IEC-6 intestinal epithelial cells, primary screen, cytotoxicity control for KLF5 inhibitor project, cell-based, luminescence. IEC-6 cytotoxicity, luminescence viability. inhibition, % at 5 µM. AID 1825, 2009. hit rate 0.78% among 290,000; in the data active = inhibition above about 22%;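 also: 0% = plate median of test compound wells and 100% = cytotoxic reference compound wells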
Numbers without * were called inactive; x = not tested or not shown.

SMILES | Ba/F3 V617F tox | BaF3 tox | APP transl inh | KLF5 inhibitor | aSyn UTR inh | IEC-6 cytotox
O=C(Nc1ccccc1C(=O)O)c1ccc(CN2C(=O)c3ccccc3C2=O)cc1 | x | x | x | -55 | -4 | 0
c1ccc2c(c1)CSc1ccccc1N2 | x | x | x | x | 104* | x
CC(c1ccco1)N(C(=O)c1cccc(Br)c1)c1ccccn1 (stereo unspecified) | x | x | x | -77 | -15 | 2
CC(C)(C)Nc1nc(N2CCCC2)nc(N2CCCC2)n1 | -2 | 1 | 6 | -22 | 68* | 1
CSCC[C@H](NC(=O)[C@@H]1Cc2ccccc2CN1)C(=O)Nc1ccc2c(c1)OCCO2 | x | x | x | -84 | 34 | -4
COc1ccc(N(CC(=O)NCc2ccc(F)cc2)C(=O)c2snc(C(N)=O)c2N)cc1 | x | x | x | -1 | 1 | -5
COC(=O)Nc1ccc(S(=O)(=O)N2CCCCC2C(=O)O)cc1 (stereo unspecified) | -3 | 5 | 3 | -17 | 21 | 1
Cc1nc2cc(-c3ccc(Cl)cc3)nn2c(C)c1CCC(=O)NC(C)c1ccc2c(c1)OCCO2 (stereo unspecified) | 0 | 7 | 41 | 3 | 74* | -5
CCc1n(CC(O)COC2CCCCC2)c2ccccc2[n+]1C (stereo unspecified) | 24* | 57* | -4 | -9 | -4 | -2
O=C(CCN1C(=O)/C(=C/c2cccs2)SC1=S)N1CCCCC1 | x | x | x | -29 | -90 | 19
Cc1nn(-c2ccccc2)c(N)c1N=Nc1cccnc1 | 1 | 6 | -51 | -28 | -48 | 8
COc1cc(Cl)c(C)cc1NC(=O)c1ccc(S(C)(=O)=O)cc1 | -1 | 2 | -29 | -11 | -17 | -2
CCOC(=O)C(C)Oc1cccc2c(=O)n(CC(=O)NCc3ccc4c(c3)OCO4)ccc12 (stereo unspecified) | 59* | 42* | -6 | 17 | 65* | 18
COc1ccccc1Oc1ccc(Oc2ccccc2OC)cc1 | 0 | 5 | -6 | -19 | 15 | -3
O=C(CCn1ccnc1)Nc1ccc2ccccc2c1 | 3 | 7 | -9 | -1 | -1 | 0
O=C1NC(=O)C(CC(=O)N(Cc2cccs2)C2(C(=O)NC3CCCCC3)CCCCC2)N1 (stereo unspecified) | 5 | 88* | 5 | -22 | 16 | 0
O=C(Nc1ccccn1)c1ccc(C(=O)c2ccccc2)cc1 | x | x | x | x | -108 | x
Cc1ccccc1Nc1cccc2nonc12 | 5 | 11 | 5 | 12 | 8 | -2
COc1cc(OC)cc(-c2cc3nc(C)c(CCC(=O)NCc4ccccc4)c(C)n3n2)c1 | 4 | 1 | x | 27 | 75* | -1
CCOc1ccc(C(=O)CC(NCc2cccs2)C(=O)O)cc1 (stereo unspecified) | 2 | 4 | -11 | -10 | -28 | -2
CCn1c(N)nc2c1c(=O)n(C)c(=O)n2C | -3 | 10 | -8 | -29 | 9 | 1
Nc1ccc(N2CCCCCC2)cc1 | 43* | 59* | -11 | 1 | x | 1
COc1cc2c(c(OC)c1OC)C(=O)CC2 | -1 | -2 | x | -28 | 7 | 2
N#CCCS(=O)(=O)c1nnnn1-c1ccccc1 | 25* | 3 | 9 | 4 | x | 7
CSc1ccccc1C(=O)NC1CCCc2ccccc21 (stereo unspecified) | x | x | x | -10 | 10 | 7
SMILES | Ba/F3 V617F tox | BaF3 tox | APP transl inh | KLF5 inhibitor | aSyn UTR inh | IEC-6 cytotox
Cc1cc(NC(=O)COC(=O)c2ccc(S(=O)(=O)N3CCCc4ccccc43)cc2)no1 | 63* | 49* | 92* | 63* | 46 | 2
O=C(O)Cc1c(C(=O)O)nnn1-c1ccc(Cl)cc1Cl | 3 | 6 | 50* | -16 | 7 | -4
CC1(C)Cc2c(sc(NC(=O)COc3cccc4ccccc34)c2C#N)C(C)(C)N1 | -6 | -4 | x | -2 | 72* | -1
COc1cc2c(cc1OC)CN(C(=S)Nc1ccccc1)CC2 | 4 | 33* | -7 | -10 | -4 | -3
O=C1C=CC(O)(c2cc(=O)c3c(O)cc(O)cc3o2)C=C1 | 44* | 47* | 41 | 37 | 26 | 1
CCS(=O)(=O)N1Cc2ccccc2CC1C(=O)Nc1cccc(C)c1 (stereo unspecified) | 3 | 38* | -8 | -41 | -102 | 0
COC(=O)c1ccccc1NC(=O)CSc1nc(-c2ccco2)cc(C(F)(F)F)n1 | -1 | 5 | 73* | -11 | x | -2

From PubChem
